MRP1 act – H69AR viability gain despite doxorubicin, primary screen, MRP-1 activator project, H69AR cells, CellTiter-Glo; viability rescue; viability increase, % at 10 µM; 140,000 tested, 0.61% active; AID 799, 2007;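 active = viability gain under doxorubicin at or above a set limit, the compound median plus 3 SD, cut at about 4.7% in these data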;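 also: MRP-1 overexpressing cells given doxorubicin 25 µM after compound pretreatment; 18-22 h compound pretreatment then 72 h with doxorubicin before readout; 0% = doxorubicin-only wells and 100% = vehicle-treated cells without doxorubicin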
Measles CPE – compounds protecting cells from measles virus cytopathic effect, primary screen, measles RdRp inhibitor project, single point, MLSMR library, absorbance | 140,000 tested, 1.5% active | Measles virus-infected cells, CPE protection | protection (pct of control), % at 4 µM; in the data active = protection mostly above about 24%, no sharp cut-off; inactive = mostly below about 26%
sEH inhibitor – soluble epoxide hydrolase inhibitors, primary screen, biochemical, human sEH; recombinant human sEH enzymatic activity assay; inhibition, % at 2 µM; 91,000 tested, 0.34% active; in the data active = inhibition above about 80%
Target sequence (P34913 whole entry, looked up): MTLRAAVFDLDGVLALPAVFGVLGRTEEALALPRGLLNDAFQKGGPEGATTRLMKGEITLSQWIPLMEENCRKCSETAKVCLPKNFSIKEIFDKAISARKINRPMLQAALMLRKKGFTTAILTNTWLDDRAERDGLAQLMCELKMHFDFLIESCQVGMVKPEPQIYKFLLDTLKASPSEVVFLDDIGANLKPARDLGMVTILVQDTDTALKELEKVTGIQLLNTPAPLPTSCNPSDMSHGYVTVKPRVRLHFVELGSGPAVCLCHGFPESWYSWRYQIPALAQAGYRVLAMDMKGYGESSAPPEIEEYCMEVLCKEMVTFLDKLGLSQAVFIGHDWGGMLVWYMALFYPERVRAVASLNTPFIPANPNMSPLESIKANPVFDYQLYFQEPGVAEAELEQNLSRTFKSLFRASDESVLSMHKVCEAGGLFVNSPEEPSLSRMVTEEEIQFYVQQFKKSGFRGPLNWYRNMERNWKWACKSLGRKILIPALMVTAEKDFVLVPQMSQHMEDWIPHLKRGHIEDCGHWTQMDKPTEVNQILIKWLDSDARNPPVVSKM
sdo1 growth – growth rescue of sdo1-depleted yeast, primary screen, S. cerevisiae, bone marrow failure model; S. cerevisiae sdo1-depleted JHY4D growth rescue, OD600 30 h; hits give high values; pdr5 snq2 efflux-pump mutant strain; z-score at 10 µM; 140,000 tested, 0.21% active;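 active = z-score above 3 at both the 24 hr and the 30 hr optical density reads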;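 also: z-score against mean and SD of all compound wells on the same plate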
MRP reversal – reversal of MRP1-mediated doxorubicin resistance, primary screen, H69AR cells, doxorubicin co-treatment. H69AR cells + 2 uM doxorubicin, CellTiter-Glo, 72 h. differential viability (reversal), % at 10 µM. 85,000 tested, 0.04% active;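 active = viability drop by adding the cancer drug above about 55%, with treated viability meeting a 40% cutoff, limit read from the data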;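 also: viability without doxorubicin minus viability with 2 µM doxorubicin for each compound; larger differential means the compound sensitizes cells more to doxorubicin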
sEH act – soluble epoxide hydrolase activators, primary screen, biochemical, human sEH. Bifunctional epoxide hydrolase 2 (Homo sapiens), P34913. purified human sEH enzymatic activity, activator screen. activation, % at 2 µM. 91,000 tested, 0.04% active. AID 717, 2007; in the data active = activation above about 37%
Starred values were filed as active, the others as inactive; . = not tested or not shown. Compounds with a hit are over-represented: about 2.5% of the library has one in this group of screens.

SMILES	MRP1 act	Measles CPE	sEH inhibitor	sdo1 growth	MRP reversal	sEH act
CCC(C)c1ccc(NC(=O)c2cccs2)cc1 (stereo not given)	2.5	4.3	89.5*	-1.64	-3.3	-89.9
CC1(C)NC(=O)N(CC(O)COc2ccc(N3C(=O)c4ccccc4C3=O)cc2)C1=O (stereo not given)	-3.0	46.8*	-17.4	1.03	-5.8	16.9
NC(=O)CC1(CC(=O)O)CCCCC1	0.1	68.0*	-2.8	0.92	6.8	3.1
CNC(=O)/C=C/c1cccc(C(F)(F)F)c1	1.7	52.9*	.	-0.47	.	.
COc1cc(CNCc2ccccn2)ccc1OCc1ccc(Cl)cc1	-1.2	3.5	.	0.39	.	.
COc1cnn(Cc2ccccc2)c(=O)c1SCc1ccccc1	0.4	2.5	.	-1.39	.	.
Fc1ccc2c(c1)C(c1ccncc1)=NNC(c1ccccc1)=N2	-1.0	9.3	.	1.14	.	.
O=C(O)C1CCCN1S(=O)(=O)c1ccc(Cl)c(Cl)c1 (stereo not given)	0.1	14.9	-16.6	0.53	-6.7	17.0
CC(Oc1cc(Cl)ccc1Cl)C(=O)N/N=C\c1ccnn1C (stereo not given)	-1.3	8.4	.	0.87	.	.
O=C1NC2(CCCCC2)N=C1c1ccc(F)cc1	0.9	6.5	4.8	0.76	19.6	-2.0
O=C(NC12CC3CC(CC(C3)C1)C2)N1CC2Cc3cccc(=O)n3C(C2)C1 (stereo not given)	-1.1	9.1	86.2*	-0.71	4.5	-86.3
Nc1ccc(N2CCN(C(=O)c3ccco3)CC2)cc1	-3.7	59.7*	0.2	-0.25	6.4	2.6
COc1ccc(C(=O)c2cnc(/N=C/N(C)C)s2)cc1	-1.4	1.9	.	0.7	.	.
O=C1C2CCCN2C(c2ccc(F)cc2)N1c1nccs1 (stereo not given)	-0.9	33.2*	.	0.49	-6.0	.
CN(C)C(=O)CCN1CCOCC1	-2.8	9.8	-1.8	0.02	6.4	1.5
O=C(NNc1nc(-c2ccccc2)c2cc(Br)ccc2n1)c1ccc(S(=O)(=O)N2CCCCC2)cc1	-1.1	47.0*	.	0.14	.	.
CCc1nc2ccc(C)cc2c(C(=O)NC2CCCCC2C)c1C (stereo not given)	-1.9	3.3	2.3	-0.05	.	1.9
CCn1c(CNC(=O)COc2ccc(C(C)C)cc2)nnc1SCC(=O)Nc1ccccc1C(C)C	6.2*	41.9	49.9	0.57	.	-48.6
O=C(NCc1ccccn1)c1cc(-c2ccc(-c3ccccc3)cc2)nc2ccccc12	5.5*	50.0*	.	-0.51	.	.
O=C(Nc1ccc(N2CCCCC2)c(C(=O)O)c1)c1ccco1	-0.9	9.9	-5.3	0.92	-1.8	5.5
O=c1nc2s/c(=C\c3ccc(-c4ccccc4[N+](=O)[O-])o3)c(=O)n2nc1-c1ccccc1	5.2*	9.6	.	-1.45	.	.
Cc1ccc(N(CC(=O)NC2CCCCC2)C(=O)c2ccc(C)s2)cc1	-2.3	9.4	81.0*	-1.14	.	-80.4
CCc1noc(C)c1C(=O)Nc1nc(-c2cc(C)ccc2C)c(C)s1	5.5*	8.4	3.0	-0.07	.	-0.5
Cc1noc(C)c1C(=O)NCCCc1ccccc1	0.9	38.1*	.	0.22	7.1	.
CCOc1nc(-c2ccc(Cl)cc2)nc2ccccc12	-2.8	4.7	.	0.01	.	.
SMILES	MRP1 act	Measles CPE	sEH inhibitor	sdo1 growth	MRP reversal	sEH act
O=C(OCC(=O)N1CCCc2ccccc21)c1cncc(Br)c1	-1.2	13.5	.	-0.2	.	.
CC(C)CNC(=O)c1ccc(NC(=O)c2cccs2)cc1	0.6	4.8	.	-0.83	.	.
CC(C)Nc1cc(N2CCCC2)ccc1[N+](=O)[O-]	-2.9	2.5	0.9	-0.37	.	0.9
Cc1ccc(O)c(-c2cc(C(=O)NCc3ccc4c(c3)OCO4)[nH]n2)c1	-1.1	29.2*	.	-0.75	.	.
Cc1ccc(NC(=O)ON=C2CCCC2)cc1	-4.4	43.1*	.	-2.02	.	.
CC(C)Cc1nc2sc3c(=O)n(N)cnc3c2c2c1COC(C)(C)C2	-2.8	6.4	.	-0.82	.	.
Cc1nc2ccc(NC(=O)c3ccc([N+](=O)[O-])cc3)cc2s1	-3.7	3.2	.	0.35	.	.
O=C(NC1CC1)C(=O)c1c(-c2ccccc2)[nH]c2ccccc12	-1.2	13.9	.	0.32	.	.
COc1cc2c(cc1NC(=O)C(c1ccccc1)c1ccccc1)CCCC2	-0.1	37.4	-4.8	-0.52	12.9	5.5
Cc1cccc(CSc2nnnn2-c2ccccc2)c1	-1.2	69.3*	-1.0	-0.14	15.6	-1.6
CCn1nc(CC(=O)Nc2ccc(-n3cnnn3)c(C)c2)c2ccccc2c1=O	-1.9	4.6	92.6*	0.8	3.0	-92.3
CCC(C)OC(=O)C1=C(C)NC2=C(C(=O)C(C(=O)OC)C(C)C2)C1c1ccc(N(C)C)cc1 (stereo not given)	-1.0	57.6*	-5.3	-0.69	7.8	5.9
Cc1ccc(S(=O)(=O)NNc2ccccc2)c(C)c1	-2.2	6.8	.	1.15	.	.
Cc1cc(C(=O)N/N=C/c2cccc([N+](=O)[O-])c2)c(C)o1	-0.1	33.5*	-27.9	-0.62	.	24.4
COC(=O)C1=C(C)NC(=O)NC1c1cccc(OC)c1OCc1ccccc1 (stereo not given)	0.0	12.7	-15.4	0.69	-4.1	17.6
CCC(=O)N/C(=N/c1nc(C)cc(C)n1)Nc1cccc(OC)c1	-1.8	16.8	10.7	0.14	-29.6	-9.5
Cc1nc(N)sc1C(=O)Nc1ccccc1	-2.7	35.2*	-1.6	0.45	-2.3	4.6
O=C(OCC(=O)N1CCCC1)c1cncc(Br)c1	-1.5	43.1*	8.0	3.1	-7.5	-5.3
Cc1ccc(-c2nc3ccccc3c(=O)n2NC(=S)N(C)C)cc1	-1.0	7.1	.	0.45	.	.
CCCn1c(/N=C/c2ccc3c(c2)OCO3)nc2ccccc21	-1.0	32.0*	-2.5	1.91	11.9	2.6
CCOC(=O)c1c(NC(=O)CN2C(=O)NC(C)(c3ccccc3)C2=O)sc(C)c1C (stereo not given)	-4.4	1.5	.	-0.57	.	.
O=C(CSc1nc(-c2ccco2)cc(C(F)(F)F)n1)N1CCN(c2ccc(Cl)cc2)CC1	-1.1	69.9*	-1.1	-0.94	5.0	6.5
CCCCCc1nnc(NC(=O)Cn2cnc3ccccc3c2=O)s1	1.4	6.5	.	0.52	.	.

Screening results deposited in PubChem by several laboratories.
